High-throughput results deposited in PubChem by National Center for Advancing Translational Sciences (NCATS).
This is a sample that favours compounds with a hit; in the whole collection about 18% have one here.
DT40 TDP1 CPT – qHTS for Inhibitors of human tyrosyl-DNA phosphodiesterase 1 (TDP1): qHTS in cells in presence of CPT. chicken DT40 Tdp1-/-;hTDP1 cells + 20 nM CPT, ATP luminescence, 48 h. Potency, µM (doses to about 46.2 µM), for inactives: top-dose activity change, negative = growth inhibition, hits mostly inhibitors. 420,000 compounds, 12% hits. AID 686979, 2013; further: potency means the concentration at half of the fitted maximal effect; on the % scale 0 is the no-effect control and ±100 the full control effect; nearly all actives have a fitted effect of over 55% in size
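Cell growth measured by CellTiter-Glo luminescence after a minimum 48 h, 37 C compound exposure with 20 nM CPT in Tdp1-knockout DT40 cells stably expressing hTDP1, seeded 400/well; qHTS titration format.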
TDP1 cell noCPT – qHTS for Inhibitors of human tyrosyl-DNA phosphodiesterase 1 (TDP1): qHTS in cells in absence of CPT | DT40 Tdp1-/- hTDP1 cells, no CPT, ATP luminescence, 48 h | Potency, µM (top dose mostly 46.2 µM), without a hit: top-dose activity change, negative = growth inhibition, most hits filed as inhibitors | 420,000 compounds, 15% hits | AID 686978, 2013; further: potency means the concentration at half of the fitted maximal effect; on the % scale 0 is the no-effect control and ±100 the full control effect; nearly all actives have a fitted effect of over 55% in size
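Camptothecin absent (DMSO only). Human TDP1-complemented DT40 knockout cells, 400 cells/well, 37 °C for minimum 48 hr; ATP measured via CellTiter-Glo, 30 min dark incubation, luminescence.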
TDP1 inh – qHTS Assay for Inhibitors of Tyrosyl-DNA Phosphodiesterase (TDP1). Tyrosyl-DNA phosphodiesterase 1 (Homo sapiens), Q9NUW8. recombinant TDP1, AlphaScreen DNA substrate cleavage. Potency, µM (top dose mostly 130 µM), without a hit: top-dose activity change, negative = inhibition, most hits filed as inhibitors. 350,000 compounds, 0.28% hits. AID 485290, 2010; further: potency means the concentration at half of the fitted maximal effect; on the % scale 0 is the no-effect control and ±100 the full control effect; nearly all actives have a fitted effect of over 40% in size
Target sequence (Q9NUW8 whole entry, looked up): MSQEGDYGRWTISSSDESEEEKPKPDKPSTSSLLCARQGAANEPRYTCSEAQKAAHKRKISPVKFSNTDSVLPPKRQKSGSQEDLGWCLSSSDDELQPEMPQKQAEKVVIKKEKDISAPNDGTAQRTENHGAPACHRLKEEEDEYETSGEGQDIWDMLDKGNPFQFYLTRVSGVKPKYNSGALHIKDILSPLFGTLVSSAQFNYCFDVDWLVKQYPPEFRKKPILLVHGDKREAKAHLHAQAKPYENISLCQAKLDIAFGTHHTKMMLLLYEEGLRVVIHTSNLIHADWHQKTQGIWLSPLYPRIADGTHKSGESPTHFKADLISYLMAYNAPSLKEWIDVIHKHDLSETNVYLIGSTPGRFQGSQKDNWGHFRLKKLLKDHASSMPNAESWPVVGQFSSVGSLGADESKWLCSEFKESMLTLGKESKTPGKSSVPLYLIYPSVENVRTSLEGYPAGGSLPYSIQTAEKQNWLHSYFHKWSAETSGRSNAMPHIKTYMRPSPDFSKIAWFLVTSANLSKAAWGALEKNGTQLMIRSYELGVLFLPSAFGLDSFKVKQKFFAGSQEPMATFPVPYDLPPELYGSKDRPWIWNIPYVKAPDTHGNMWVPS
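E. coli-derived human Tdp1, 1 nM final. Cpd preinc 15 min RT; substrate 15 nM final, 5 min RT; AS bead mix 10 ug/ml final, 10 min RT. Signal loss = tyrosine-FITC cleavage. No-enzyme wells = max signal.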
TGFb SMAD3 inh – qHTS for Inhibitors of TGF-b | 410,000 compounds, 1.2% hits | HepG2 CAGA-GFP TGF-b/SMAD3 reporter, GFP fluorescence, 18 h; TGF-beta stimulated, 500 pg/mL final | AID 588855, 2011 | Potency, µM (top dose mostly 46.1 µM), without a hit: at the top dose activity, negative = inhibition, hits mostly inhibitors; further: potency means the concentration at half of the fitted maximal effect; on the % scale 0 is the no-effect control and ±100 the full control effect; nearly all actives have a fitted effect of over 65% in size
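HEPG2 CAGA-GFP, 1000 cells/well; 2 h settle, 37 C; cpd via pin tool; TGF-b 500 pg/mL final; 18 h, 37 C; GFP imaging ex488/em500-530; %Activity normalised to -TGF-b and +DMSO controls; CRC fit, curve class.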
HepG2 viability – qHTS for Inhibitors of TGF-b: Cytotox Counterscreen | HepG2 CAGA-GFP viability, ATP luminescence, 18 h | Potency, µM (titrated, usually from 46.1 µM), without a hit: at the highest dose activity change, negative = cytotoxicity, actives largely listed as cytotoxic | 410,000 compounds, 0.76% hits; further: potency means the concentration at half of the fitted maximal effect
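CellTiter-Glo luminescence gave cytotoxicity after 18 hours at 37 degrees C. The cells were HepG2 CAGA-GFP in 1% FBS DMEM, stimulated with 500 pg/mL TGF-beta after compound addition. %Activity was normalised to no-cell wells (complete cell-killing) and DMSO (no toxicity), and curves were fitted and classified.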
IL1B secr inh – qHTS for Inhibitors of Inflammasome Signaling: IL-1-beta AlphaLISA Primary Screen | THP-1 LPS/ATP IL-1B secretion, AlphaLISA, 16 h; stronger effect = lower value | activity change, % at 57.5 µM | 360,000 compounds, 4.7% hits; in the data active means activity change below about -50%; inconclusive means mostly about -30% to -49%; further: on the % scale 0 is the no-effect control and ±100 the full control effect
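Secreted IL-1B measured by AlphaLISA bead assay after 16 h compound exposure of THP-1 cells; compounds (final up to 57.5 uM) added 1 h before LPS (250 ng/mL) and ATP (1.25 mM) stimulation; lower signal means less secretion.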
* = called active by the depositor; ? = inconclusive; / = not tested or not shown; ! = a repeat was not active; [ ] = dose if it differs, or a comment. Unless noted, the call rests on the fitted dose curve; in most records, active means well fitted curve in the direction sought with a large enough effect; inconclusive means small, poorly fitted or top-dose-only effect, or another doubt; inactive means no such curve, though single readings can be large; an effect the other way counts as inactive or inconclusive.

SMILES	DT40 TDP1 CPT	TDP1 cell noCPT	TDP1 inh	TGFb SMAD3 inh	HepG2 viability	IL1B secr inh
O=C1NCN(c2ccccc2)C12CCN(C(c1nnnn1-c1ccc3c(c1)OCCO3)C1CC1)CC2 (stereo unspecified)	23µM*	13µM*	/	-14%	1%	-12
O=C1N[C@H](Cc2ccccc2)C(=O)N2[C@@H]3[C@H](C[C@@H]12)c1ccccc1N3OOSc1ccccc1	16µM*	18µM*	/	-1%	0%	0
CP(=O)(O)C1=CCNCC1	-7%	-1%	6%[56.1 µM]	/	/	/
OC[C@@H](O)[C@H]1O[C@@H]2O[C@@H](C(Cl)(Cl)Cl)O[C@@H]2[C@H]1O	0%	-23%	/	/	/	/
CCC1(O)C(=O)OCc2c1cc1n(c2=O)Cc2cc3c(N)cccc3nc2-1 (stereo unspecified)	0.21µM*	0.052µM*	/	?	11%	-97*
N#Cc1cccc(NC(=O)N2CCCC3(CCN(C(=O)Oc4ccccc4)CC3)C2)c1	1%	-12%	/	/	/	/
O=C1CC(O)(CF)CCO1 (stereo unspecified)	/	/	7%	/	/	/
CCCCCCCCCCCCCCCCCC[N+](C)(C)CCC[Si](OC)(OC)OC	24µM*	12µM*	4%	/	/	/
CCC1=CCN(CCc2c(C)[nH]c3ccccc23)CC1	2%	0.58µM*	/	7%	-27%	-8
COP(=O)(OC)/C(C=O)=N/Nc1ccc([N+](=O)[O-])cc1	-18%	1%	6%	-8%	-13%	-2
O=C1C[C@@H](c2ccc(O)cc2)Oc2cc(O)cc(O)c21	2%	-19%	0%	-5%	2%	3
CCOC(=O)[C@]12Cc3cc(OC)ccc3[C@H]1N(C(C)C)C(=O)c1cc(OC)ccc12	21µM*	18µM*	/	/	/	-117*
CCOC(=O)C1(CCc2ccccc2)CCN(Cc2ccc(NC(C)=O)cc2)CC1	?	?	/	3%	-33%	-6
Cc1cccc(C)c1Oc1nc(-c2ccccc2)ncc1S(=O)(=O)c1ccccc1	?	18µM*	-3%	13%	-9%	2
COc1ccc(CC2c3cc(OC)c(OC)cc3CCN2C)cc1OC (stereo unspecified)	18µM*!	23µM*!	2%	20%	-3%	-15
C[C@H]1CCCC(=O)CCCCCc2cc(O)cc(O)c2C(=O)O1	?	18µM*	-5%	3%	-6%	25
O=C1NC(=O)C(CCc2ccncc2)(CCc2ccccn2)C(=O)N1c1ccc(Br)cc1 (stereo unspecified)	10µM*	9.2µM*	6%	7%	17%	24
CN1CCN(c2cc(N3CCCC3)c([N+](=O)[O-])cc2F)CC1	-26%	?	4%	-7%	-26%	?
CCCCNC(=S)N(CCN(CC)CC)Cc1cc2cc3c(cc2[nH]c1=O)OCO3	?	15µM*	/	-8%	-13%	?
CCCNC(=O)c1cc2c(c(-c3cccc(-c4cc5ccccc5o4)c3)n1)[C@H](CCO)N(C(=O)NC(C)C)C2	8.2µM*	12µM*	/	/	/	-72*
C=C1CCN([C@@H](Cc2ccccc2)C(=O)Nc2ccc(OC)cc2)S(=O)(=O)c2ccccc21	?	?	/	-2%	-2%	-10
CCOCN(C(=O)CCl)c1c(C)cccc1CC	?	?	4%	9%	1%	-60*
C[C@]12CC[C@H]3[C@@H](CC=C4C[C@@H](O)CC[C@@]43C)[C@@H]1CC[C@@H]2O	-3%	-24%	/	/	/	/
Cc1cccnc1NC(=O)C1CCCN(S(=O)(=O)c2ccc3c(c2)oc(=O)n3C)C1 (stereo unspecified)	1%	-12%	1%	?	-1%	-5
COc1ccc(CN2CCN(Cc3ccccc3OC)CC2)cc1	-19%	?	/	-2%	0%	6
SMILES	DT40 TDP1 CPT	TDP1 cell noCPT	TDP1 inh	TGFb SMAD3 inh	HepG2 viability	IL1B secr inh
CCN(CC)C(=O)c1ccc(NC(=O)c2cc(S(=O)(=O)N3CCCCCC3)ccc2OC)cc1	-30%	?	/	-19%	0%	-2
O=[N+]([O-])c1c(Cl)cccc1-c1c[nH]cc1Cl	21µM*	15µM*	/	/	/	/
CCc1ccc(OCC(=O)N2CCN(CCc3ccccn3)CC2)cc1	-5%	-23%	4%	7%	6%	/
OCC(O)[C@H]1O[C@@H]2O[C@H](C(Cl)(Cl)Cl)O[C@@H]2[C@H]1O (stereo partly specified)	/	/	9%	/	/	/
C=C1CC2C(CC[C@]3(C)C(=O)CCC23)[C@]2(C)C=CC(=O)C=C12 (stereo partly specified)	/	/	9%	/	/	/
COc1ccccc1-n1c(/C=C/c2ccccc2)nc2ccccc2c1=O	?	26µM*	-3%	23%	-2%	/
CN1CC(C(=O)c2ccccc2)C(C(=O)c2ccccc2)C1 (stereo unspecified)	-10%	?	10%	0%	1%	-7
CCc1nc2c(OCc3ccc(C(F)(F)F)cc3)cccn2c1N(C)C(=O)C(C)C	?	26µM*	/	-28%	-8%	-23
CC(C)C[C@H](NC(=O)[C@H](Cc1ccccc1)NC(=O)CNC(=O)[C@H](CS)N(C(=O)[C@@H](N)Cc1ccc(O)cc1)C(C)(C)C)C(=O)N([C@H](C(=O)O)[C@H](C)O)C(C)(C)C	-5%[4.12 µM]	-4%[4.12 µM]	2%	/	/	/
C[C@]12CC[C@H]3[C@@H](CCC4=CC(=O)CC[C@@]43C)[C@@H]1CC[C@@H]2O	-22%	-24%	1%	3%	-12%	-21
Cn1nc(C(C)(C)C)cc1C(=O)N1CCCCC1c1cc(C(=O)Nc2ccc(F)c(Cl)c2)no1 (stereo unspecified)	21µM*	?	/	?	-16%	-64*
CCCCC[C@@H]1CCCCC[C@@H](O)C[C@H](O)[C@H](O)/C=C/C(=O)O1	?	?	/	/	/	13
Clc1ccc(Cl)cc1	-10%	-7%	8%[56.1 µM]	/	/	/
